High-throughput results (PubChem)
JMJD2A Tudor inh = qHTS Assay for Inhibitors of JMJD2A-Tudor Domain | Lysine-specific demethylase 4A (Homo sapiens), O75164 | AlphaScreen JMJD2A-Tudor / H3K4me3 peptide binding | Potency, µM (titrated, usually from 114 µM), most hits filed as inhibitors | 390,000 tested, 4.4% active | AID 504339, 2011; also: nearly all actives have a fitted effect of over 50% in size
PLK1 PBD inh = qHTS for Inhibitors of PLK1-PDB (polo-like kinase 1 - polo-box domain): Primary Screen; Serine/threonine-protein kinase PLK1 (Homo sapiens), P53350; Plk1 PBD binding of FITC phosphopeptide, fluorescence polarization; Potency, µM, actives largely listed as inhibitors; 360,000 tested, 2.8% active; AID 720504, 2013; also: series mostly up to about 57 µM; nearly all actives have a fitted effect of over 65% in size
Target sequence (P53350 whole entry, looked up, the tested form may be a part): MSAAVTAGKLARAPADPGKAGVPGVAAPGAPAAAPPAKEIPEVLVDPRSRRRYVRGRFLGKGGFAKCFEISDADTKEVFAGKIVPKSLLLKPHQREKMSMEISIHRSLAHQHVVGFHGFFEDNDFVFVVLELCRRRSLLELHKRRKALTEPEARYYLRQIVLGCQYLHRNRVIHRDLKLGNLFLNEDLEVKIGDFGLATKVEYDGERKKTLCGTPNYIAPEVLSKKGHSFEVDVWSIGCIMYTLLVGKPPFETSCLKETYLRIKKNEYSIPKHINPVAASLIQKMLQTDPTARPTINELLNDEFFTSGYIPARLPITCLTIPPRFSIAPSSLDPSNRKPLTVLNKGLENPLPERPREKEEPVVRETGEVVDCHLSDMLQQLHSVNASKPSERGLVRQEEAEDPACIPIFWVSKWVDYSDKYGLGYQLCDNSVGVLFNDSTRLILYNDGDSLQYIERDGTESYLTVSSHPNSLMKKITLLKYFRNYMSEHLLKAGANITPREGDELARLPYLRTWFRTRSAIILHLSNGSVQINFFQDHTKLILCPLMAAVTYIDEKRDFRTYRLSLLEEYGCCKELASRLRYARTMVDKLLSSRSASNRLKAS
BAZ2B inh = qHTS Assay for Inhibitors of BAZ2B; AID 504333, 2011; Bromodomain adjacent to zinc finger domain protein 2B (Homo sapiens), Q9UIF8; 360,000 tested, 4.4% active; AlphaScreen BAZ2B-H3K14Ac peptide displacement; Potency, µM (titrated, usually from 114 µM), usual class: inhibitors; also: nearly all actives have a fitted effect of over 60% in size
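Complex of BAZ2B and biotin-H3K14Ac (50 nM apiece) forms over 30 min at RT, then faces library compounds up to 110 uM for another 30 min; AlphaScreen beads added, 20 min dark incubation, luminescence read.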
HP1b binding inh = HTS for Inhibitors of HP1-beta Chromodomain Interactions with Methylated Histone Tails; 390,000 tested, 0.56% active; Potency, µM (series often up to 114 µM), actives largely listed as inhibitors; Chromobox protein homolog 1 (Homo sapiens), P83916; AlphaScreen HP1-beta / biotin-H3K9me3 peptide binding; also: nearly all actives have a fitted effect of over 70% in size
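Compound inhibition of the preformed complex between 50 nM HP1-beta and 50 nM biotinylated H3K9me3 peptide was read by AlphaScreen. Buffer was PBS pH 7.4 with 0.01% Tween-20. Incubations ran 30 min at room temperature, with 10 ug/mL donor/acceptor beads.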
PI5P4Ka inh = qHTS for Inhibitors of phosphatidylinositol 5-phosphate 4-kinase (PI5P4K); Phosphatidylinositol 5-phosphate 4-kinase type-2 alpha (Homo sapiens), P48426; max response, %; PI5P4Kalpha enzyme, ADP-Glo luminescence, 60 min; active compounds read low; 330,000 tested, 1.2% active; AID 652105, 2013; active = max response of -50% or lower; inconclusive = between -30% and -50%; inactive = -30% or higher; also: value at the top dose of about 77 µM
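qHTS, 1536-well: enzyme/substrate mix, compound by pin tool, 5 microM ATP final; RT 60 min; ADP-Glo reagents 1 (45 min) then 2 (30 min); luminescence.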
G9a inh = qHTS Assay for Inhibitors of Histone Lysine Methyltransferase G9a | Histone-lysine N-methyltransferase EHMT2 (Homo sapiens), Q96KQ7 | G9a H3K9 monomethylation, AlphaScreen, 2 h | Potency, µM (top dose mostly 102 µM), hits mostly inhibitors | 350,000 tested, 8.8% active | AID 504332, 2011; also: nearly all actives have a fitted effect of over 75% in size
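Compounds were preincubated with 20 nM G9a for 15 min, after which biotinylated H3K9 peptide (500 nM) and SAM (20 uM) started a 2 h room-temperature reaction. Monomethylated product was quantified by antibody-based AlphaScreen chemiluminescence.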
A number is an active result; . = inactive; ? = inconclusive; / = no result given; [ ] = remark or other dose. This is a sample that favours compounds with a hit; in the whole collection about 12% have one here. Unless noted, calls follow the shape of the dose curve; as a rule, active = well fitted curve in the direction sought with a large enough effect; inconclusive = small, poorly fitted or top-dose-only effect, or another doubt; inactive = no such curve, though single readings can be large; an effect the other way counts as inactive or inconclusive.

SMILES	JMJD2A Tudor inh	PLK1 PBD inh	BAZ2B inh	HP1b binding inh	PI5P4Ka inh	G9a inh
O=C(c1ccc2c(c1)N(Cc1ccc(F)cc1)C(=O)c1ccccc1S2(=O)=O)N1CCN(Cc2ccccc2)CC1	.	/	.	.	/	.
C/C=C/C=C\C(=O)Nc1cccc(C2=NOC3(C2)C[C@@H](C(N)=O)N(C(=O)c2cc([N+](=O)[O-])cc([N+](=O)[O-])c2C)C3)c1 (stereo partly drawn)	.	33.6µM	.	.	-71.2	.[12.7 µM]
O=C(CCCN1CCOCC1)c1ccc2c(c1)OCCO2	.	.	.	.	/	.
CCC1NC(=O)C(NC(=O)c2ncccc2O)C(C)OC(=O)C(c2ccccc2)NC(=O)C2CC(=O)CCN2C(=O)C(Cc2ccccc2)N(C)C(=O)C2CCCN2C1=O (stereo not drawn)	/	/	/	/	/	.[2.33 µM]
COc1ccc(-n2c(=O)c3c(c4cc(OC)ccc4n3C)n(CC(=O)NCC3CCCO3)c2=O)cc1 (stereo not drawn)	.	/	.	.	/	.
Cc1cc(C)nc(NC2=NCC(=O)N2c2ccc(F)c(Cl)c2)n1	?	.	.	.	.	.
Cc1cc(C(=O)N/N=C\c2cc(C(C)(C)C)c(O)c(C(C)(C)C)c2)n[nH]1	?	.	.	.	.	39.8µM
Fc1ccc(-c2csc(=S)[nH]2)cc1	22µM	24µM	50µM	.	-51	?
COc1ccc(-c2csc(C(C)(O)c3ccc(OC)cc3)n2)cc1 (stereo not drawn)	/	.	/	/	.	/
CN1CCCN(C(=O)c2cccc(Cl)c2)CC1	.	.	.	.	.	.
Cc1cn2c(=O)c(S(=O)(=O)Nc3ccc(N4CCOCC4)cc3)c(C)nc2s1	.	/	.	.	/	.
O=C(CN1C(=O)/C(=C/c2ccco2)SC1=S)Nc1ccc(C(=O)O)c(O)c1	.	13µM	28µM	.	-68	/
Cc1ccc(-n2nnc3c(=O)n(CC(N)=O)cnc32)cc1	.	.	.	.	.	.
CCC1CCCCN1Cc1ccc(OC)c(C)c1C (stereo not drawn)	.	.	?	.	/	25µM
C/C(CC(=O)Nc1ccc(C)c(Cl)c1)=N\NC(=O)c1cccc(O)c1	.	.	.	.	.	/
CCOC(=O)c1ccc2c(c1)[n+](CC)c(C)n2-c1ccccc1	.	.	?	.	.	32µM
O=C(O)c1cccc(NC(=O)c2cn(-c3ccccc3)nc2-c2cccc(Br)c2)c1	.	?	.	.	?	.
Cc1onc(-c2ccccc2)c1C(=O)NNC(=S)NC(=O)c1ccc2c(c1)OCO2	.	.	.	.	.	50µM
O=[N+]([O-])c1cc(Cl)ccc1NCCc1ccccn1	45µM	.	10µM	?	.	?
Cc1ccc(S(=O)(=O)N2CCOCC2)cc1NC(=O)COC(=O)C1CCC1	/	.	/	/	.	/
COC(=O)N(C)C[C@H]1OCc2cnnn2CCCC(=O)N([C@@H](C)CO)C[C@H]1C	/	.	/	/	.	/
CCOc1ccccc1Nc1sc(C(=O)c2ccccc2)c(N)c1C(=O)Nc1ccccc1	?	/	?	.	/	11.2µM
O=C(/C=C/c1ccco1)N1CCN(S(=O)(=O)/C=C/c2ccccc2)CC1	.	.	?	.	.	50µM
Cc1ccc(C(=O)NCC(=O)Nc2ccc(S(=O)(=O)Nc3cc(C)nc(C)n3)cc2)cc1	.	.	/	.	.	/
Nc1nc(N)nc(-c2ccc(Cl)cc2)n1	.	.	79.4µM	.	/	.
SMILES	JMJD2A Tudor inh	PLK1 PBD inh	BAZ2B inh	HP1b binding inh	PI5P4Ka inh	G9a inh
CCN(CCCNC(=O)c1nn(C)c2c1CS(=O)(=O)c1ccccc1-2)Cc1ccccc1	.	.	.	.	.	.
COc1cc(CNC[C@H]2O[C@@H](n3cc(C)c(=O)[nH]c3=O)C[C@@H]2O)ccc1OCc1cccc(Cl)c1	/	.	/	/	.	/
COc1ccc(N2C(=O)c3ccccc3NC(=O)C2C(=O)Nc2ccc(N3CCOCC3)cc2)cc1 (stereo not drawn)	/	.	/	/	.	/
Cc1cc(OCC(=O)Nc2ccccc2N2CCOCC2)c(C(C)C)cc1Cl	.	.	.	.	.	.[0.501 µM]
O=C(Cc1ccc(Cl)cc1)Nc1ccc(S(=O)(=O)Nc2ncccn2)cc1	.	.	.	.	.	79µM
COc1ccc(N2CC(NC(=O)/C=C\c3ccc(OC)c(OC)c3)CC2=O)cc1 (stereo not drawn)	.	/	.	.	/	.
Cc1cccc(NC(=O)CSc2cn[nH]n2)c1	.	.	.	.	.	40µM
CN(C)c1ccc(NC(=O)CC(NCc2ccccn2)C(=O)O)cc1 (stereo not drawn)	18µM	.	5.6µM	.	.	.
Cn1nnnc1SCC1=C(C(=O)O)N2C(=O)C(NC(=O)C3CC3c3ccccc3)C2SC1 (stereo not drawn)	?	?	71µM	.	.	?
CCOC(=O)c1nsnc1NCCSC(=N)N	.	?	.	.	.	8.9µM
Cc1ccc(N(C(=O)CS(=O)CC(=O)Nc2ccc(F)cc2)C(C)C(=O)NC(C)(C)C)cc1 (stereo not drawn)	.	.	.	.	.	71µM
Cc1ccc(S(=O)(=O)N2CCN(C3CC4CCC3C4)CC2)cc1 (stereo not drawn)	14µM	.	32µM	32µM	.	8.9µM
O=S(=O)(c1ccc(N2CCOCC2)cc1)N1CCOCC1	.	.	.	.	.	.
COc1ccc(C(=O)c2nccc3cc(OC)c(OC)cc23)cc1OC	.	.	.	.	.	.[2.33 µM]
Cc1cc(C)c(/C=C/c2onc(C)c2S(=O)(=O)N2CCC(C(=O)N3CCN(c4ccccc4)CC3)CC2)c(C)c1	22µM	/	.	.	/	.
